# Screening data: PubChem, several laboratories
# Furin inh: human furin inhibition. P09958. purified furin, fluorogenic substrate cleavage. inhibition, % at 20 µM or 30 µM. 0.061% of 220,000 active; in the data active means inhibition above about 25%
# Target sequence (P09958 108-714 limits assumed): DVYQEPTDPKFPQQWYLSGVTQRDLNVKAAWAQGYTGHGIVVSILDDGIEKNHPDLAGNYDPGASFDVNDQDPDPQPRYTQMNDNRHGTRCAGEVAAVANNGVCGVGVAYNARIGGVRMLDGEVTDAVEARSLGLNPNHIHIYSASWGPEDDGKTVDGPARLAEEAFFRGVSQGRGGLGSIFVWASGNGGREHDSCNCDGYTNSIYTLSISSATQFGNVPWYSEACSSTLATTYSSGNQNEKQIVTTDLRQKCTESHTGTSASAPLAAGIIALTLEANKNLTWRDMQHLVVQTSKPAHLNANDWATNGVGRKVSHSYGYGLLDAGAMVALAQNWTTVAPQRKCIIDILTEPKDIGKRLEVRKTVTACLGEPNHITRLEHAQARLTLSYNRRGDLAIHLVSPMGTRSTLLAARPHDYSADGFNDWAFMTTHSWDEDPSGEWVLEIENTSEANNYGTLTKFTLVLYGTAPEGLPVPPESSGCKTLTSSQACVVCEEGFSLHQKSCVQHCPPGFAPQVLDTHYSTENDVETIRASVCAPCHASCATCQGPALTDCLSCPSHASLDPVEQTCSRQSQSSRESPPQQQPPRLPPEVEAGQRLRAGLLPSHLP
# EP2 antag: EP2 receptor (human) inhibition. P43116. C6 glioma cells expressing human EP2, cAMP TR-FRET; cells stimulated with saturating PGE2. inhibition, % at 25 µM. 0.52% of 260,000 active. AID 1422;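 active means percent inhibition above 40 after rounding to a whole number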;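 further: rat C6 glioma host cells with rolipram phosphodiesterase inhibitor present; the protocol text gives 20 µM as final concentration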
# EP2 modulator: EP2 receptor (human) modulation; P43116; EP2-expressing cells, cAMP HTRF FRET, PGE2 co-stimulation; induction, % at 25 µM; 0.83% of 260,000 active; AID 940;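 active means compounds whose cAMP rise, as percent of the full-agonist control response, exceeds 60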;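 further: rat C6 glioma line stably carrying human EP2 under a CMV promoter; the protocol text gives 20 µM as final concentration; 100% = response of wells given 1 µM PGE2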
# Calpain2 inh: calpain II (pig) inhibition | purified calpain II, fluorogenic peptide substrate, 30 min | inhibition, % at 16 µM | 0.37% of 220,000 active | AID 1236;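 active means inhibition above about 50%, limit read from the data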
# HMGR II inh: blocks class II HMG-CoA reductase of Enterococcus faecalis | purified E. faecalis HMGR, NADPH absorbance 340 nm kinetic | inhibition, % at 10 µM | 0.41% of 190,000 active;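 active means inhibition above a set limit, the median over all tested compounds plus 3 SD, cut at about 9.5% in these data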;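 further: enzyme runs in reverse so mevalonate oxidation gives rising NADPH absorbance; 0% = complete reaction with DMSO and 100% = background rate lacking mevalonate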
# Numbers without * were called inactive; · = no result shown; ! = not active in a repeat. An excerpt weighted towards active compounds, which were near 1.9% of everything screened.
SMILES,Furin inh,EP2 antag,EP2 modulator,Calpain2 inh,HMGR II inh
Cc1ccc(CN(CCCn2ccnc2)Cc2cnc[nH]2)s1,·,6,2,·,·
Cc1cccc2cc(C#N)c(SCC(=O)N3CCC(C)CC3)nc12,-21,10,-1,-37,-10
COc1ccc2[nH]c(=O)c(CN(Cc3ccccc3)C(c3nnnn3C3CCCC3)C(C)C)cc2c1 (stereo not drawn),·,7,39,·,·
CCOC(=O)C(CCCOc1cccc(OC)c1)C(=O)OCC,-13,5,13,-14,-3
CC(=O)N(Cc1ccccc1)c1nc(-c2ccccc2)cs1,-20,8,64*,-7,5
CCC(c1nnnn1C1CCCC1)N(Cc1ccccc1)Cc1cc2cc(OC)ccc2[nH]c1=O (stereo not drawn),·,15,74*,·,·
O=C(Nc1ccc2c(c1)OCO2)c1c(F)c(F)c(F)c(F)c1F,-12,6,7,52*,-1
COc1ccc(Cl)cc1NC(=O)CSc1nnc2c3c4c(sc3nc(C)n12)CCCC4,·,23,5,·,·
COc1cccc(-n2cc(CNCc3c(C(=O)N(C)C)nc4ccc(Cl)cn34)cn2)c1,-27,6,-12,-1,1
CCOC(=O)c1cc(C)sc1/N=C/C1C(=O)CCCC1=O,37*,7,12,13,-3
CCc1cc2ccc(OC)cc2nc1SCC(=O)Nc1ccccc1,·,13,58,·,·
CN(C)C(=O)CSc1nc(-c2ccccc2)c(-c2ccccc2)o1,-7,8,63*,13,-2
Cc1cccc(C)c1NC(=O)Cn1nnnc1N,-35,2,4,-10,13*
C[c-]1[c-](C)[c-](C)[c-](C)[c-]1C.[Fe].c1cc2nccc(N3CCCC3)[c-]2c1 (stereo not drawn),-14,55*!,-3,-6,·
CC1=CC(=O)c2ccccc2C1=O,-11,46*,-40,-5,0
COc1cccc(C(=O)N2N=C(c3ccccc3)CC2(O)C(F)(F)F)c1 (stereo not drawn),-6,8,48,-21,-3
O=C1CCCc2ccccc2N1Cc1ccccc1Cl,-6,11,16,10,-10
COc1ccc(Oc2nc3ccccc3nc2C(F)(F)F)cc1,-18,5,21,-6,2
COc1ccc(Cl)cc1NC(=O)CSc1n[nH]c(-c2cccc(C)c2)n1,·,12,-41,·,·
O=C(Nc1ccc2nc(-c3ccccc3)oc2c1)c1ccco1,-7,42*!,-39,-43,-2
CC1CCCCN1CCNC(=O)C1CCN(S(=O)(=O)N2CCCCC2)CC1 (stereo not drawn),-28,120*,17,-2,0
O=c1c2cn[nH]c2nc(SCc2cc(=O)n3cc(Br)ccc3n2)n1-c1ccc(Br)cc1,-10,16,20,-30,0
CC(=O)CC1=NC(C)(C)Cc2ccccc21,-23,8,12,-5,12*
CN(C)CCN(Cc1ccncc1)Cc1cc(F)ccc1F,·,3,-21,·,·
O=C(Cn1cccc1C(=O)c1ccccc1)NCc1ccco1,-13,22,30,-6,14*
SMILES,Furin inh,EP2 antag,EP2 modulator,Calpain2 inh,HMGR II inh
O=C(Nc1nc(-c2ccccc2)cs1)NC1CCCCC1,-19,11,9,1,11*
COc1cccc(OC)c1-c1nn2c(-c3cc(-c4ccccc4)n[nH]3)nnc2s1,-27,12,2,85*,-2
N#Cc1ccccc1Cn1cc(C#N)c2ccccc21,-15,8,3,-4,-1
COc1ccc(C=O)cc1COc1c(F)c(F)cc(F)c1F,-11,14,31,-21,-2
c1ccc2c(c1)C(=Nn1cnnc1)c1ccccc1-2,26*,28,-10,2,1
Nc1ccc(N=Nc2ccc(-c3ccc(O)cc3)cc2)c2ccc(S(=O)(=O)O)cc12,·,49*,-22,·,·
O=c1cc(N2CCCCC2)c(-c2ccccc2)nn1Cc1ccc(Cl)cc1Cl,-5,8,60,54*,-4
COc1ccc([N+](=O)[O-])cc1NC(=O)Cc1ccccc1Cl,-20,1,3,4,-2
Cc1ccc(C(=O)N2CCCc3ccccc32)c(F)c1F,·,4,62*,·,·
O=C(COc1ccc(Cl)cc1)Nc1nnc(C2=COCCO2)o1,-20,23,13,3,-1
Cc1cccc(NC(=O)c2c(F)c(F)c(F)c(F)c2F)c1,1,15,-10,19,-6
COc1ccc(CNC(=O)CSc2nc3cc(Cl)c(C)cc3cc2C#N)cc1,·,14,-22,·,·
